# Hit rate of the full screen: of about 360,000 compounds, about 17,000 (4.7%) were called active. About 5% were inconclusive and are not listed. Rule as the data show it: active = activity change below about -50%; inconclusive = mostly about -30% to -49%; inactive = weaker than that. What follows is part of a selection rich in actives, with near analogues and random picks from the rest.
# Experiment: qHTS for Inhibitors of Inflammasome Signaling: IL-1-beta AlphaLISA Primary Screen
# Conditions: THP-1 LPS/ATP IL-1B secretion, 16 h; at 57.5 µM, hits give low values
# Summary of the method: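 Secreted IL-1B measured by AlphaLISA bead assay after 16 h compound exposure of THP-1 cells; compounds (final up to 57.5 uM) added 1 h before LPS (250 ng/mL) and ATP (1.25 mM) stimulation; lower signal means less secretion.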
# % is scaled to controls: 0 for no effect and ±100 for the full control effect.
row,Compound,activity change
1,CC(C)Nc1nc(NCCOc2ccccc2Cl)c2sccc2n1,-90.6% (active)
2,CN1c2ccc(C=O)c3c(C=O)ccc(c23)N(C)C1(C)C,-96.3% (active)
3,CCOc1ccc(C(=O)Nc2cccc(-c3ccc4nncn4n3)c2)cc1,0% (inactive)
4,CCOC(=O)c1cc2c(n(-c3ccc(C)cc3)c1=O)CCCC2=O,-18.1% (inactive)
5,CCOC(=O)N1CCN(C(=O)C2CC(c3ccc(F)cc3)=NO2)CC1 (stereo not drawn),-3.7% (inactive)
6,COc1cccc(NC(=O)CN(C)C(=O)CSC(=S)N2CCCC2)c1,6.49% (inactive)
7,COc1ccc(CC(=O)Nc2nc(-c3ccc(F)c(F)c3)cs2)cc1OC,-67.5% (active)
8,COc1ccc(-c2[nH][nH]c(=O)c2NC(=O)c2ccc([N+](=O)[O-])cc2)cc1,16% (inactive)
9,C[C@H](NC(=O)[C@@H]1CCCN1C(=O)[C@@H]1CCCN1C(=O)c1ccccc1)c1ccccc1,9.38% (inactive)
10,COC(=O)[C@H](Cc1ccccc1)NC(=O)Nc1ccc(S(N)(=O)=O)cc1,9.1% (inactive)
11,C[n+]1cccc(C(=O)O)c1,-10.8% (inactive)
12,CCOC(=O)CSc1nc2ccc(C)cc2n2cnnc12,-55.9% (active)
13,O=C(NCc1ccc(F)cc1)c1cc(C2CCCCN2C(=O)c2cccs2)on1 (stereo not drawn),-12.4% (inactive)
14,COc1cccc(NC(=O)C2(C)CCN2Cc2ccccc2Cl)c1 (stereo not drawn),-11.6% (inactive)
15,COC(=O)c1ccccc1N=Nc1c(C)[nH][nH]c1=O,1.34% (inactive)
16,CCCCN1C(N)=NC[C@@H]1Cc1ccccc1,5.9% (inactive)
17,C[C@@H]1CCCCO[C@H](CN(C)Cc2ccccc2)[C@@H](C)CN([C@H](C)CO)C(=O)c2cc(NS(=O)(=O)c3ccc(Cl)cc3)ccc2O1,-50.8% (active)
18,COC(c1ccccc1)(c1ccccc1)C(Oc1nc(C)cc(C)n1)C(=O)O (stereo not drawn),17.2% (inactive)
19,COc1ccc(-n2c(C)cc(C(=O)CN3C(=O)NC4(CCc5ccccc54)C3=O)c2C)cc1 (stereo not drawn),-85.6% (active)
20,Cc1cc(C)c2c(n1)nn1c(-n3ccnc3)cc(C)nc21,-75.6% (active)
21,Cn1c(=O)c2c(ncn2CCc2ccccc2)n(C)c1=O,26.6% (inactive)
22,O=C(Cn1cc(C(F)(F)F)ccc1=O)N/N=C/c1ccc(Cl)cc1Cl,0% (inactive)
23,CC(C)CNC(=O)C1(C)CCCN1C(=O)CSc1ccccc1 (stereo not drawn),24.3% (inactive)
24,O=C(Cc1ccc(NC(=O)C2CCCN(C(=O)C3CCCCC3)C2)cc1)Nc1cccc(C(=O)N2CCCCC2)c1 (stereo not drawn),-3.57% (inactive)

row,Compound,activity change
1,CCOc1ccc(CCN2C(=O)C(=O)N([C@@H](Cc3ccc(O)cc3)CN3CCC[C@H]3CN3C(=O)C(=O)NC[C@@H]3CC(C)C)C[C@@H]2Cc2ccccc2)cc1,13.9% (inactive)
2,Cc1ccc(S(=O)(=O)N2CCN(C(=O)CSc3cc(C)ccc3C)CC2)c(C)c1,-51.4% (active)
3,O=C(Nc1cccc2ccccc12)NC1CC1,-13.6% (inactive)
4,c1ccc(CNCc2ccc(CNCc3ccccc3)cc2)cc1,-20.3% (inactive)
5,CCOC(=O)CSc1nccc(N(C)C)c1C#N,-70.3% (active)
6,CCOC(=O)C1C(C)C(C(C)(C)C)N(S(=O)(=O)c2ccc(C)cc2)C1c1ccccc1 (stereo not drawn),-15.7% (inactive)
7,CCN1CCCC1CNc1ncnc2c1[nH]c1ccc(F)cc12 (stereo not drawn),-94.3% (active)
8,CCOc1ccccc1-c1cc(C(=O)N2CCOCC2)c2ccccc2n1,-12% (inactive)
9,Cc1ccsc1C(=O)OCC(=O)c1cc(C)n(CC2CCCO2)c1C (stereo not drawn),33.5% (inactive)
10,COC(=O)c1cc(NC(=O)Cc2ccccc2[N+](=O)[O-])ccc1Cl,11.8% (inactive)
11,COc1ccccc1C(=O)Nn1c(-c2cccs2)nc2ccccc2c1=O,-3.33% (inactive)
12,CC(C)CNS(=O)(=O)c1ccc(C(=O)Nc2ccc3c(c2)OCO3)cc1,-5.7% (inactive)
13,COC(=O)c1ccc2nc(C3CCCCC3)c(Cc3cccc(F)c3)n2c1,20.9% (inactive)
14,O=C(Nc1ccc(F)cc1)Nc1nnc([C@H]2C[C@H](O)[C@@H](CO)O2)s1,-12.8% (inactive)
15,O=C(Nc1ccccc1)OCc1cn(-c2ccc(Cl)cc2)nn1,33.8% (inactive)
16,C=CCc1cc(S(=O)(=O)c2ccc(O)c(CC=C)c2)ccc1O,8.87% (inactive)
17,CC1=C(C(=O)N2CCOCC2)CC(CC(=O)NCCN2CCOCC2)C(=O)N1CCC1=CCCCC1 (stereo not drawn),11.4% (inactive)
18,O=C(Nc1cccc2ccccc12)c1[nH]c(-c2ccccc2)c2c1C(=O)N(C1CC1)C2=O,-16.9% (inactive)
19,COc1cc(C=O)c(Br)cc1OCC(=O)NCc1ccccc1,-25.7% (inactive)
20,CCCc1cc(-c2nc(-c3ccc(C)cc3)cs2)ccn1,19.6% (inactive)
21,CC(C)CCN1C(=O)c2ccc(C(=O)Nc3cccc(S(N)(=O)=O)c3)cc2C1=O,-61% (active)
22,NC(CSC12CC3CC(CC(C3)C1)C2)C(=O)O (stereo not drawn),23.7% (inactive)
23,Cc1cc(NC(=O)CSc2ncc(C(F)(F)F)cc2Cl)no1,-7.22% (inactive)
24,O=C(CN(Cc1ccc(Br)cc1)S(=O)(=O)c1ccccc1)NCc1ccncc1,-5.94% (inactive)
